# Results reported in PubChem BioAssay (NCI).
# Compounds without any hit were thinned out: in the full panel of roughly 79,000, 15% have a hit. A number with no mark means an inactive call. Activity calls are given as the source filed them. Rule as the data show it: active = growth inhibition above about 70%; inactive = the rest.
# Tests used:
# [1] = NCI Yeast Anticancer Drug Screen. Data for the rad50 strain (AID 155);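 also: 0% = growth of vehicle-only cultures of the same strain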; details: S. cerevisiae rad50 strain growth inhibition, active compounds read high
# In short: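 A DNA repair-deficient yeast mutant serves as the test organism; compound-induced growth inhibition is calculated against vehicle-treated cells.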
# [2] = NCI Yeast Anticancer Drug Screen. Data for the mec2-1 strain (AID 157); details: S. cerevisiae mec2-1 strain, active compounds read high
# In short: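 Readout is yeast growth inhibition, normalised to vehicle-treated controls, in the mec2-1 strain exposed to compound.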
# [3] = NCI Yeast Anticancer Drug Screen. Data for the sgs1 mgt1 strain (AID 161);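 also: 0% = growth of cultures given vehicle only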; details: S. cerevisiae sgs1 mgt1 strain, active compounds read high
# In short: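 Compounds are added to genetically altered yeast, and growth is compared with cultures given vehicle alone to give percent inhibition.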
# [4] = NCI Yeast Anticancer Drug Screen. Data for the cln2 rad14 strain (AID 165);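 also: 0% = growth equal to vehicle treated cultures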; details: S. cerevisiae cln2 rad14 strain, active compounds read high
# In short: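 Relative to vehicle controls, growth inhibition of compound-treated cln2 rad14 yeast was recorded.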
# [5] = NCI Yeast Anticancer Drug Screen. Data for the bub3 strain (AID 167); details: S. cerevisiae bub3 mutant strain, active compounds read high
# In short: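 Inhibition values come from growth of compound-treated mutant yeast normalised to vehicle-treated controls.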
# [6] = NCI Yeast Anticancer Drug Screen. Data for the mlh1 rad18 strain (AID 175); details: S. cerevisiae mlh1 rad18 strain growth inhibition, active compounds read high
# In short: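 Test agents were incubated with a yeast strain of defined genotype (DNA damage repair defect). Inhibition of growth was derived by comparison with vehicle-exposed cultures.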
# [7] = at 5.0 µM (retest, dose inferred, filed as 0.5)
# [8] = at 50.0 µM (retest, dose inferred, filed as 5.0)
SMILES,"growth inhibition [1, 7]","growth inhibition [1, 8]",growth inhibition ([1]; at 50.0 µM),"growth inhibition [2, 7]","growth inhibition [2, 8]",growth inhibition ([2]; at 50.0 µM),"growth inhibition [3, 7]","growth inhibition [3, 8]",growth inhibition ([3]; at 50.0 µM),"growth inhibition [4, 7]","growth inhibition [4, 8]",growth inhibition ([4]; at 50.0 µM),"growth inhibition [5, 7]","growth inhibition [5, 8]",growth inhibition ([5]; at 50.0 µM),"growth inhibition [6, 7]","growth inhibition [6, 8]",growth inhibition ([6]; at 50.0 µM)
NC(=O)C1CCCN1C(=O)C1CCCN(Cc2ccc(CN3CCCC(C(=O)N4CCCC4C(N)=O)C3)cc2)C1 (stereo not given),-1%,-5%,91.5% (active),8%,1%,74.2% (active),-10%,-11%,74.4% (active),-13%,11%,74.7% (active),16%,13%,78.8% (active),-10%,-12%,78.3% (active)
O=C(O)CCC(=O)NCCNC(=O)CC(=O)O,-152%,-162%,10.7%,-52%,-51%,-14.8%,-57%,-63%,43%,-52%,-48%,36.3%,-68%,-79%,-1.55%,-116%,-107%,9%
N#CCCN(CCC#N)Cc1cc(-c2ccccc2)ccc1O,5%,55%,87.5% (active),1%,19%,55%,-2%,59%,59.5%,-8%,-8%,-14.9%,1%,44%,85.2% (active),-9%,28%,82.2% (active)
CC(C)(C)c1cc(C(c2cc3c(cc2O)OCO3)N2CCOCC2)cc(C(C)(C)C)c1O (stereo not given),87% (active),95% (active),69.9%,59%,97% (active),64.6%,99% (active),95% (active),72.2% (active),52%,96% (active),57.7%,68%,96% (active),63%,69%,97% (active),7.8%
O=C1OC(=O)c2ccc([N+](=O)[O-])c3cccc1c23,0%,7%,70.4% (active),2%,9%,51.6%,2%,2%,76.4% (active),3%,14%,26.4%,0%,16%,74.2% (active),0%,13%,82.8% (active)
COc1ccccc1C(C)c1ccc2ccccc2c1C(=O)O (stereo not given),11%,91% (active),94.6% (active),2%,93% (active),94% (active),1%,90% (active),95% (active),7%,93% (active),96.1% (active),-6%,87% (active),93.4% (active),2%,94% (active),96% (active)
O=C(Nn1c(-c2ccccc2)nc2ccccc2c1=O)c1ccccc1O,-4%,49%,73.4% (active),-14%,51%,64.2%,3%,59%,79.5% (active),9%,59%,77.8% (active),-11%,80% (active),78.2% (active),-1%,79% (active),69.8%
O=c1[nH]c(Cc2ccccc2)nc2c1sc1nc3ccccc3n12,36%,86% (active),25.2%,9%,56%,-1.95%,19%,92% (active),-34.2%,28%,81% (active),-2.85%,8%,89% (active),-33.4%,18%,83% (active),-7.45%
COC(=O)C1(COCc2ccccc2)CCCC2OC21 (stereo not given),16%,-2%,2.95%,6%,-4%,-5.2%,-31%,-2%,10.4%,19%,43%,-2.55%,5%,79% (active),2.45%,9%,10%,6.5%
CC(C)Cn1cnc2c(SCc3cccc(F)c3)nc(N)nc21,0%,27%,-10.4%,-1%,12%,8.05%,2%,31%,67.8%,-5%,54%,-10.2%,2%,35%,73.3% (active),0%,45%,37%
CCCn1c(=O)c2ccccc2[n+]2c(-c3ccc([N+](=O)[O-])cc3)csc12,5%,91% (active),93% (active),1%,92% (active),91.8% (active),1%,67%,92.1% (active),-7%,77% (active),67.1%,-17%,97% (active),93.5% (active),11%,85% (active),92.2% (active)
CCN(CC)CCOc1cccc2c1C(=O)c1c(O)cccc1C2=O,12%,72% (active),59.4%,-21%,70% (active),39.3%,4%,54%,71.2% (active),5%,38%,74.3% (active),8%,47%,35.9%,-1%,79% (active),62.4%
c1ccc(NNc2ccc3ccccc3n2)cc1,3%,96% (active),38.6%,-21%,2%,44.6%,-3%,18%,77.2% (active),-6%,-1%,39%,24%,85% (active),77.6% (active),0%,40%,65.8%
Cc1cc(Br)cc(C(=O)Cl)c1O,-159%,-90%,32.5%,-51%,-24%,22%,-68%,-54%,30.2%,-69%,-11%,28.7%,-74%,-47%,5.9%,-150%,-67%,34.7%
CC1=CC(c2c(O)cc(O)c(C(=O)CCc3ccccc3)c2O)C(C(C)C)CC1 (stereo not given),11%,88% (active),70.8% (active),10%,85% (active),83% (active),1%,91% (active),80% (active),3%,87% (active),79.2% (active),21%,96% (active),76% (active),8%,76% (active),82.2% (active)
CC1(c2ccccc2)OC1C(=O)N(c1ccccc1)c1ccccc1 (stereo not given),14%,99% (active),95.8% (active),18%,99% (active),85% (active),12%,98% (active),53.3%,15%,97% (active),96.7% (active),22%,98% (active),92.7% (active),21%,97% (active),97.7% (active)
CN(C)CCOC(=O)C1(CCC2CCCCC2)CCCCC1,0%,80% (active),96.9% (active),-1%,17%,30.9%,-2%,57%,60.5%,-3%,37%,18.7%,1%,32%,85% (active),-2%,77% (active),93.3% (active)
O=C(Nc1ccc(Cl)cc1)OCC1C2C=CC(C2)C1CO (stereo not given),6%,95% (active),86.8% (active),-1%,97% (active),75.7% (active),2%,97% (active),98.4% (active),2%,89% (active),66.5%,-3%,92% (active),92.9% (active),5%,97% (active),77.8% (active)
COc1ccc(-c2ccccc2)cc1SCCC(=O)O,3%,15%,79.7% (active),-1%,21%,70.5% (active),4%,32%,48.3%,-7%,17%,77.7% (active),0%,10%,65.2%,-2%,20%,87% (active)
CCCCCCCCCCCCO,10%,23%,64.4%,9%,24%,42%,-4%,28%,60.8%,0%,12%,-4.65%,-6%,51%,2.85%,12%,55%,76.4% (active)
